The inhibition is the change of the read-out against control, counted positive when it falls.

Among the data in PubChem BioAssay AID2521 (Sanford-Burnham Center for Chemical Genomics, 2010) are inhibition values, retold here.

Structures are written as SMILES. Among all 330,000 compounds or so, about 1,100 (0.33%) were called active. The sample holds actives, similar compounds and a random draw of the others, so the mix is not that of the screen. A number with no mark means an inactive call.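 Rule for the calls: active = inhibition above about 40% at 20 µM (limit read from the data); inactive = the rest.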

Sequence of Apelin receptor (Homo sapiens) (P35414 whole entry, looked up): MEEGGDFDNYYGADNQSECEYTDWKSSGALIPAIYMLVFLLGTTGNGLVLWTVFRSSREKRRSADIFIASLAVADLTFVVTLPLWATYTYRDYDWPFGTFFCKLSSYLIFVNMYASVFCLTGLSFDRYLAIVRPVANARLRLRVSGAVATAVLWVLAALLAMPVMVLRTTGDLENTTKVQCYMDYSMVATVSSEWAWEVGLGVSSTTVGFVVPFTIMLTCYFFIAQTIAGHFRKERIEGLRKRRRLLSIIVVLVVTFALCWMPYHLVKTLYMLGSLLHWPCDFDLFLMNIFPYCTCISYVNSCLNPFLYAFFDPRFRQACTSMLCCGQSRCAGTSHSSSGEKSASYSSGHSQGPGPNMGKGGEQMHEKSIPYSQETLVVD

The assay concerns the target Apelin receptor (Homo sapiens) (UniProt P35414). Briefly: blockade of apelin-induced APJ beta-arrestin recruitment – CHO-K1 cells, beta-arrestin complementation, luminescence, primary screen (AID 2521).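 Note: cells challenged with 10 nM apelin-13 agonist together with compound; plate controls were apelin-13 plus DMSO wells for no effect and DMSO wells lacking apelin-13 for full effect.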 Conditions: at 20 µM, active compounds read high. A general note: Arrestin recruitment assays detect the binding of arrestin to an activated receptor.
For `COCC(C)OC(=O)c1c(N)n(CCCN2CCOCC2)c2nc3ccccc3nc12` (centres undefined), the inhibition is 10.9%.
With `O=[N+]([O-])c1cc(Cl)cc(/C=N/NC(=S)Nc2cc(S(=O)(=O)N3CCOCC3)ccc2Cl)c1O`, the inhibition is 42.1% (active).
In the case of `O=C1C=C(c2ccccc2)CCC1` it was 14.7%; in that of `CC(C)(C)C(=O)OCc1nc(-c2ccc(O)c(O)c2)cs1`, -5.74%; in that of `CC(=O)c1ccc(S(=O)(=O)N(C)CCCC(=O)N(C)Cc2ccccc2F)cc1`, -6.03%.
For `CCCCC(=O)Nc1c2c(nn1-c1ccc([N+](=O)[O-])cc1)CS(=O)(=O)C2`, the inhibition is 9.67%.
Turning to `CCc1nc2cccnc2n1-c1ccc(C(=O)O)cc1`, the inhibition is 1.09%.
As for `Cn1cnc2c1c(=O)n(Cc1c(Cl)cccc1Cl)c(=O)n2C`, the figure is -5.54%; as for `CC(CN1CCOCC1)OC(=O)c1ccc(C(C)(C)C)cc1` (centres undefined), 77% (active); as for `Cc1ccc(C(=O)COC(=O)c2cccc(N3C(=O)c4c(C)nc5ccccc5c4C3=O)c2)cc1C`, -8.71%.
As for `COc1ccc(N2CC(NS(=O)(=O)c3ccc4ccccc4c3)CC2=O)cc1` (centres undefined), the figure is 1.28%; as for `CC(C)C[C@@H](N)c1nnc(SCC(=O)c2ccc(Cl)cc2)o1`, 6.62%; as for `COc1ccc(O)c(/C=N/N=C/c2cccc([N+](=O)[O-])c2)c1`, 15.6%.
In the case of `CS(=O)(=O)N1CCc2cc(C(=O)Nc3ccccc3)ccc21` it was 6.74%.
As to `Cc1cccc(NC(=O)Cc2ccc(Br)cc2)n1`, the inhibition is -4.98%.
Turning to `O=C(Cc1c(Cl)cccc1Cl)NC1CC1`, the inhibition is 14.9%.
In the case of `COC(=O)c1ccccc1NC(=O)C1CCN(C(=O)N2CCOc3ccccc32)CC1` it was 4.33%; in that of `COCCCNc1nc2ccccc2nc1NS(=O)(=O)c1ccc(F)cc1`, 8.77%; in that of `CC(C)OC(=O)CN1C(=O)C(=O)c2ccccc21`, 103% (active).
As for `CCc1c(C)sc(NC(=O)c2cccs2)c1C(N)=O`, the inhibition was 1.68%.
As for `CC1CCN(C(=O)c2cc3nc(C4CC4)cc(C(F)(F)F)n3n2)CC1`, the inhibition was 1.74%.
In the case of `COc1cccc(/C=C2/SC(=S)N(CC(=O)NC3C=CS(=O)(=O)C3)C2=O)c1` (centres undefined), the inhibition is 2.32%.
For `CCC(C)NC(=O)N[C@@H](CCSC)C(=O)O` (some centres undefined), the inhibition was 3.5%.
In the case of `Cc1ccc(NC(=O)c2sc3nc(N)c(C#N)cc3c2N)cc1` it was 5.56%; in that of `COc1ccc(/C(C)=N\NC(=O)c2ccc(-c3ccccc3)cc2)c(F)c1`, 8.03%; in that of `O=S(=O)(NCCc1ccc(F)cc1)c1cccc2cccnc12`, 9.75%.
As for `Cc1csc(NC(=O)CSc2nnc(-c3cccnc3)o2)n1`, the figure is 14.2%.
As for `COc1ccc(CCC(=O)c2ccc(OC)cc2)cc1`, the figure is -11.9%; as for `Oc1ccc(N=Nc2nccs2)c(O)c1`, 47.6% (active); as for `C=CCOc1ccc(/C=C/C(=O)OCC(=O)NC2CCCCCC2)cc1`, -9.63%.
With `Cc1cc(/C=N/Nc2ccc([N+](=O)[O-])cn2)c(C)n1-c1cccc(C(=O)O)c1`, the inhibition is 42.4% (active).
Take `Cn1c(N)cc(-c2ccc(F)cc2)c(C#N)c1=O`: the inhibition was 16%.
For the molecule `CCCc1nc2oc3c(OCC)ncnc3c2c2c1COC(C)(C)C2`, the inhibition is 1.23%.
As for `O=C(NNc1cc(Cl)ccc1Cl)c1cccnc1Cl`, the figure is -13.7%; as for `O=C(Nc1c2c(nn1-c1cccc(Cl)c1)CS(=O)(=O)C2)c1cccs1`, -12.4%.
As for `Clc1ccc(Cn2ncc3c(NCc4cccnc4)ncnc32)cc1`, the figure is -0.393%.
`Cc1ccc(C(=O)N(CN2CCCC2=O)c2ccc(F)cc2)cc1`: the inhibition was -13.9%.
As for `COC(=O)c1ccc(NCC(=O)c2ccccc2)cc1`, the figure is 72.4% (active); as for `Cc1ccc(/C=N/NC(=S)Nc2cccc(S(=O)(=O)N(C)C)c2)o1`, -8.56%; as for `CC(Oc1ccc(F)cc1)C(=O)Nc1cc(S(=O)(=O)N2CCOCC2)ccc1N1CCN(C)CC1` (centres undefined), 11.7%.
For `O=S(N1CCCCCC1)C12CC3CC(CC(C3)C1)C2` (centres undefined), the inhibition was -12.7%.
In the case of `Cc1nc(CN2CCN(C(=O)CCc3nnc(Cc4c[nH]c5ccccc45)o3)CC2)cs1` it was 21.1%; in that of `Cn1cc[n+](C)c1COc1ccc(C=O)cc1`, -7.79%.
As for `Cc1ccc(N2CCN(S(=O)(=O)c3ccc(F)cc3)CC2)c(C)c1`, the inhibition is 17.5%.
As for `O=C(C1CC(=O)N(c2ccc(Br)cc2)C1)N1CCCC1` (centres undefined), the figure is -9.51%.
In the case of `Cc1cccc2cc3c(N)c(C(=O)N4CCCc5ccccc54)sc3nc12` it was 95.8% (active); in that of `CSC1=N/C(=C\C=C\c2cccs2)C(=O)S1`, 5.36%; in that of `Cc1ccc(C(=O)OC2=CC(=O)CC(C)(C)C2)cc1`, -13.7%.
In the case of `O=C(CSc1ncnc2c1nnn2Cc1ccc(F)cc1)NC1CCCC1` it was 23.2%; in that of `CC(=O)C1=C(O)C(=O)N(c2cccnc2)C1c1ccc([N+](=O)[O-])cc1` (centres undefined), 5.89%; in that of `O=C(CN1C(=O)NC2(CCCC2)C1=O)Nc1ccc(F)c(F)c1F`, 8.35%.
Turning to `O=[N+]([O-])c1ccc(N(CCO)Cc2ccccc2)c([N+](=O)[O-])c1`, the inhibition is -2.49%.
`CN=C1C=C/C(=N/N=c2\ccn(O)cc2C)C=C1C`: the inhibition is 46% (active).
As for `N#CCCN(CCC#N)c1nnc(-c2ccccc2)s1`, the figure is 1.67%; as for `CC(C)c1ccc(NS(=O)(=O)c2cn(C)c(=O)n(C)c2=O)cc1`, 7.41%.
As for `CC(=O)c1c(C)[nH]c(C(=O)CN2C(=O)NC(C)(C)C2=O)c1C`, the figure is 8.53%; as for `COc1cccc(NC(C)=[N+](C)CCNS(=O)(=O)c2ccc(Cl)cc2)c1`, 13.5%.
As for `O=C1Oc2ccccc2C(=O)/C1=C/c1ccccc1O`, the figure is 3.82%; as for `Cc1cccc(N(C(=O)c2ccc(CN3CCOCC3)o2)C(C(=O)NC2CCCCC2)c2ccc(F)cc2)c1` (centres undefined), 0.911%.
For the molecule `COc1ccc(-c2csc(Cc3nc(O)cs3)n2)cc1`, the inhibition is 66.3% (active).
Turning to `CC(C)(C)c1ccc(NC(=O)COC(=O)CCc2nc3ccccc3c(=O)[nH]2)cc1`, the inhibition was 9.52%.
As to `COc1cccc(NC(=O)C(=O)c2cn(CC(=O)N3CCOCC3)c3ccccc23)c1`, the inhibition was -7%.
In the case of `O=[N+]([O-])c1cc(S(=O)(=O)CCCN2CCOCC2)ccc1F` it was -24.6%; in that of `Cc1csc(NC(=S)Nc2cccc(Cl)c2)n1`, 40.6% (active).
As for `Nc1nc(SCC(=O)NNc2c(Cl)cc(Cl)cc2Cl)n[nH]1`, the inhibition was -14.8%.
In the case of `CCCc1nc2c(C)cc(-c3nc4ccccc4n3C)cc2n1Cc1ccc(-c2ccccc2C(=O)O)cc1` it was 9.96%; in that of `CC(C)NC(=O)C(c1ccc(F)cc1)N(C(=O)CCC(=O)Nc1ccccn1)c1ccccc1F` (centres undefined), 21.5%.
Consider `COc1ccc(CNc2cc(C)cc(C)c2)cc1OC`, for which the inhibition was -9.47%.
In the case of `O=C(/C=C/c1cccs1)NCc1cccnc1`, the inhibition is -1.62%.
Regarding `O=C(c1cccc(-n2cccc2)c1)N1CCN(S(=O)(=O)c2ccc(F)cc2)CC1`, the inhibition is -9.43%.
In the case of `Cc1nc2nc(CSc3nc4ccccc4s3)cc(=O)n2[nH]1`, the inhibition was -6.29%.
In the case of `COC(=O)c1sccc1NC(=S)Nc1ccc(C)cc1` it was -10.8%; in that of `COc1ccc(N2CCN(C(=O)CCSCc3ccccc3F)CC2)cc1`, -13.7%.
Take `CC(=O)Nc1ccc(S(=O)(=O)Nc2nc3n(n2)C(c2ccccc2)CC(=O)N3)cc1` (centres undefined): the inhibition is -9.74%.
As for `Cc1c(C(=O)N2CCCc3ccccc32)oc2ccccc12`, the inhibition was 6.71%.
Regarding `c1ccc2cc(CCCc3cc4ccccc4cn3)ncc2c1`, the inhibition is 9.5%.
For `CCNS(=O)(=O)c1ccc(NC(=O)c2cncc(Br)c2)cc1`, the inhibition was 3.77%.
Take `C=CCn1c(C(C)NC(=O)CC)nc2ccccc21` (centres undefined): the inhibition is 8.11%.
Consider `CCOC(=O)c1cnc(Nc2nc3ccccc3o2)nc1CSC(=S)N1CCCCC1`, for which the inhibition is 44.1% (active).
For the molecule `Cc1cc(C=O)c(C)n1-c1ccc(NC2CCCCC2)c([N+](=O)[O-])c1`, the inhibition is 11.5%.
For the molecule `CNC(=O)c1sc(NCc2ccccc2OC)nc1C`, the inhibition is -1.64%.
As for `Cc1cc2c(c(=O)n1C)C(C(C)C)C(C#N)=C(N)O2` (centres undefined), the figure is -2.07%; as for `Cc1c(C(=O)N2CCCc3ccccc32)sc2nc(-c3ccccc3)cn12`, 21%.
In the case of `O=[N+]([O-])c1c(NCCO)cc(Sc2nc3ccccc3s2)c2nonc12` it was 95.4% (active).
Regarding `CC1CC2=C(CC1/C=N/NC(N)=S)C(C)(C)CCC2` (centres undefined), the inhibition was 49.2% (active).
As for `O=C(N=C1SC2CS(=O)(=O)CC2N1c1ccccc1)c1ccccc1` (centres undefined), the figure is -0.987%.
For the molecule `C/C(=N\NC(=O)c1ccccc1F)c1ccccn1`, the inhibition was 57.1% (active).
In the case of `CCOC(=O)C1=C(NC(=S)NC(=O)c2ccccc2)c2ccccc2CC1(C)C` it was -12.1%; in that of `O=C(CC1SC(=Nc2ccccc2)N(Cc2ccccn2)C1=O)Nc1cccc(Cl)c1` (centres undefined), 0.604%; in that of `COc1cc(/C=C2/SC(=S)N(Cc3ccccc3)C2=O)cc(OC)c1O`, 44.9% (active).
In the case of `O=C(c1ccc(Cl)s1)N(Cc1nnc(-c2ccccc2Cl)o1)C1CC1` it was -57.5%.
Turning to `Cc1nonc1OCCn1nnnc1N`, the inhibition was -11.5%.
As for `O=C(COC(=O)CCc1nc2ccccc2c(=O)[nH]1)Nc1ccc(N2CCOCC2)cc1`, the figure is 5.92%; as for `COc1ccc(NC(=O)CCCC(=O)c2ccccc2)cc1`, -8.49%.
